The panel holds about 83,000 compounds, 20% with a hit somewhere; the sample as a whole holds those more often.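 Step 1: grow cells in 96-well plates. Step 2: add test compound at a single concentration. Step 3: incubate 48 h. Step 4: record percent growth.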 Activity calls are given as the source filed them. The calls were made as follows: active = growth percent below 10; inactive = the rest.
Experiments:
Experiment in all cases: NCI-60 one-dose screen, 48 h (100 = growth as untreated, 0 = no growth, -100 = all killed)
Settings in all cases: 10 µM unless noted
SR leukemia = tested on: SR leukemia
RPMI-8226 leukemia = tested on: RPMI-8226 leukemia
OVCAR-8 ovarian = tested on: OVCAR-8 ovarian
OVCAR-5 ovarian = tested on: OVCAR-5 ovarian
OVCAR-4 ovarian = tested on: OVCAR-4 ovarian
SK-OV-3 ovarian = tested on: SK-OV-3 ovarian
IGROV1 ovarian = tested on: IGROV1 ovarian
OVCAR-3 ovarian = tested on: OVCAR-3 ovarian
HS 578T breast = tested on: HS 578T breast
NCI/ADR-RES ovarian = tested on: NCI/ADR-RES ovarian
T-47D breast = tested on: T-47D breast
BT-549 breast = tested on: BT-549 breast
MDA-MB-435 melanoma = tested on: MDA-MB-435 melanoma
SW-620 colon = tested on: SW-620 colon
MCF7 breast = tested on: MCF7 breast
HCT-116 colon = tested on: HCT-116 colon
HCC-2998 colon = tested on: HCC-2998 colon
KM12 colon = tested on: KM12 colon

Measured: growth

Cc1ccc(C(=O)CSc2nc3ccccc3c(=O)n2C)cc1
inactive: SR leukemia 81.5% | RPMI-8226 leukemia 63.8% | OVCAR-8 ovarian 94.4% | OVCAR-5 ovarian 105% | OVCAR-4 ovarian 52.4% | SK-OV-3 ovarian 87.4% | IGROV1 ovarian 71.1% | OVCAR-3 ovarian 94.2% | HS 578T breast 94.6% | NCI/ADR-RES ovarian 90% | T-47D breast 76.2% | BT-549 breast 96.1% | MDA-MB-435 melanoma 100% | SW-620 colon 99.2% | MCF7 breast 78.3% | HCT-116 colon 89.2% | HCC-2998 colon 113% | KM12 colon 86.7%

CCCCN1C(=O)/C(=c2\sc3n(c2=O)C2C(NN=3)N(CC)C(=O)N2CC)c2cccc(C)c21 (centres undefined)
active: MDA-MB-435 melanoma -31%
inactive: SR leukemia 15.1% | RPMI-8226 leukemia 20.3% | OVCAR-8 ovarian 44.6% | OVCAR-5 ovarian 50.9% | OVCAR-4 ovarian 53.8% | SK-OV-3 ovarian 82% | IGROV1 ovarian 34.7% | OVCAR-3 ovarian 28.9% | HS 578T breast 34.4% | NCI/ADR-RES ovarian 24.6% | T-47D breast 41.4% | BT-549 breast 82.4% | SW-620 colon 39.7% | HCT-116 colon 24.8% | HCC-2998 colon 61.1% | KM12 colon 33.3%

C=C(C)[C@@H]1CC[C@]2(COCCCNCCCN)CC[C@]3(C)[C@H](CC[C@@H]4[C@@]5(C)CC[C@H](O)C(C)(C)[C@@H]5CC[C@]43C)[C@@H]12
active: SR leukemia -33.1% | RPMI-8226 leukemia -35.3% | OVCAR-8 ovarian -40.4% | OVCAR-5 ovarian -95.3% | OVCAR-4 ovarian -68.5% | IGROV1 ovarian -82.9% | OVCAR-3 ovarian -77.5% | HS 578T breast -49.1% | NCI/ADR-RES ovarian -65.5% | T-47D breast -53.3% | BT-549 breast -77.4% | MDA-MB-435 melanoma -95.8% | SW-620 colon -68.1% | MCF7 breast -75.4% | HCT-116 colon -86.5% | HCC-2998 colon -71.5% | KM12 colon -65.4%
inactive: SK-OV-3 ovarian 105%

O=C(/C=C/c1cccc(F)c1)c1cccc(OCCCOc2cccc(C(=O)/C=C/c3cccc(F)c3)c2)c1
inactive: OVCAR-8 ovarian 67.6% | OVCAR-5 ovarian 77.8% | OVCAR-4 ovarian 75.3% | SK-OV-3 ovarian 124% | IGROV1 ovarian 36.9% | OVCAR-3 ovarian 74.9% | HS 578T breast 93.8% | NCI/ADR-RES ovarian 90.1% | T-47D breast 69.8% | BT-549 breast 72.1% | MDA-MB-435 melanoma 99.8% | SW-620 colon 14.3% | MCF7 breast 10.2% | HCC-2998 colon 44.2% | KM12 colon 32.6%
active: SR leukemia 6.17% | RPMI-8226 leukemia -15.7% | HCT-116 colon -80.3%

CC(=O)OCCCCN1C=C/C(=C\C(=O)n2ccc3ccccc32)c2ccccc21
inactive: SR leukemia 88.7% | RPMI-8226 leukemia 98.3% | OVCAR-8 ovarian 102% | OVCAR-5 ovarian 102% | OVCAR-4 ovarian 85.5% | SK-OV-3 ovarian 97.6% | IGROV1 ovarian 83.3% | OVCAR-3 ovarian 100% | HS 578T breast 102% | NCI/ADR-RES ovarian 109% | T-47D breast 92.7% | BT-549 breast 113% | MDA-MB-435 melanoma 106% | SW-620 colon 98.4% | MCF7 breast 90.4% | HCT-116 colon 103% | HCC-2998 colon 112% | KM12 colon 97.7%

C=C(C)[C@@H]1CC[C@]2(C(=O)NC3CCCCC3)CC[C@]3(C)[C@H](CC[C@@H]4[C@@]5(C)CC[C@H](N)C(C)(C)[C@@H]5CC[C@]43C)[C@@H]12
inactive: RPMI-8226 leukemia 39% | OVCAR-8 ovarian 101% | OVCAR-5 ovarian 115% | OVCAR-4 ovarian 96.4% | SK-OV-3 ovarian 117% | IGROV1 ovarian 113% | OVCAR-3 ovarian 101% | HS 578T breast 95.8% | NCI/ADR-RES ovarian 97.5% | T-47D breast 80.6% | BT-549 breast 106% | MDA-MB-435 melanoma 98% | SW-620 colon 75.4% | MCF7 breast 24.5% | HCC-2998 colon 92.1% | KM12 colon 95.8%
active: SR leukemia 1.36% | HCT-116 colon 7.83%

CN1CCN(c2ccc(Nc3nc(NCCCNS(=O)(=O)c4ccc(F)cc4)c4sccc4n3)cc2)CC1
inactive: RPMI-8226 leukemia 12.5% | OVCAR-8 ovarian 77.3% | OVCAR-5 ovarian 86.7% | OVCAR-4 ovarian 60% | SK-OV-3 ovarian 115% | IGROV1 ovarian 81.6% | OVCAR-3 ovarian 97.4% | HS 578T breast 55.6% | NCI/ADR-RES ovarian 87.8% | T-47D breast 29.8% | BT-549 breast 65.9% | MDA-MB-435 melanoma 47.3% | SW-620 colon 70.1% | MCF7 breast 31.2% | HCT-116 colon 20.8% | HCC-2998 colon 74.3% | KM12 colon 65.3%
active: SR leukemia 7.3%

Cc1ccc(NC(=O)Nc2nc3ccc([N+](=O)[O-])cc3s2)cc1
active: RPMI-8226 leukemia 2.09% | OVCAR-4 ovarian -6.09% | SK-OV-3 ovarian -12.4% | OVCAR-3 ovarian -0.465% | NCI/ADR-RES ovarian 2.65% | T-47D breast -22.3% | BT-549 breast -9.82% | MDA-MB-435 melanoma -7.46% | SW-620 colon 8.56% | MCF7 breast 2.35% | HCT-116 colon 1.1% | HCC-2998 colon 6.19% | KM12 colon -3.91%
inactive: SR leukemia 20.3% | OVCAR-8 ovarian 12.8% | OVCAR-5 ovarian 10.3% | IGROV1 ovarian 16.8% | HS 578T breast 15.2%

CC(Nc1c(C#N)cnc2ccc(-c3cncc(O)c3)cc12)c1ccccc1 (centres undefined)
inactive: RPMI-8226 leukemia 11.3% | OVCAR-8 ovarian 13% | OVCAR-5 ovarian 25.6% | NCI/ADR-RES ovarian 12.4% | MDA-MB-435 melanoma 25.2% | SW-620 colon 10.1% | HCC-2998 colon 19.5%
active: SR leukemia 6.19% | OVCAR-4 ovarian -17.5% | SK-OV-3 ovarian -3.84% | IGROV1 ovarian -20.3% | OVCAR-3 ovarian 7.92% | HS 578T breast -18.3% | T-47D breast 6.53% | BT-549 breast -18.3% | MCF7 breast 0.808% | HCT-116 colon 3.68% | KM12 colon 4.85%

COc1ccc(OC)c(NC(=O)CCCCCCNC(=O)C(O)(O)C(F)(F)F)c1
inactive: SR leukemia 12.9% | RPMI-8226 leukemia 20.9% | OVCAR-8 ovarian 23.4% | OVCAR-5 ovarian 26.3% | OVCAR-4 ovarian 86.7% | IGROV1 ovarian 55.2% | OVCAR-3 ovarian 40.5% | HS 578T breast 49.7% | NCI/ADR-RES ovarian 32.8% | T-47D breast 22.4% | BT-549 breast 76.8% | MDA-MB-435 melanoma 30.1% | MCF7 breast 36.9% | HCC-2998 colon 51.5% | KM12 colon 43.5%
active: SK-OV-3 ovarian 6.28% | SW-620 colon 6.62% | HCT-116 colon 7.1%

CSc1ccc(/C(=N/N=C(N)N)c2ccc(F)cc2)cc1
active: SR leukemia -13.8% | RPMI-8226 leukemia 5.69% | HS 578T breast -1.22% | NCI/ADR-RES ovarian 4.1% | MCF7 breast 5.11% | HCT-116 colon 6.25% | HCC-2998 colon -14.1% | KM12 colon 9.6%
inactive: OVCAR-8 ovarian 11.9% | OVCAR-5 ovarian 43.9% | OVCAR-4 ovarian 57% | SK-OV-3 ovarian 45.3% | IGROV1 ovarian 39.9% | OVCAR-3 ovarian 27.5% | T-47D breast 58.1% | BT-549 breast 16.2% | MDA-MB-435 melanoma 10.6% | SW-620 colon 22.2%

Cc1ccc(C(=O)Nc2ccc(CNCCN3CCNCC3)c(C(F)(F)F)c2)cc1C#Cc1cnc2cccnn12
inactive: OVCAR-5 ovarian 51.8% | SK-OV-3 ovarian 114% | IGROV1 ovarian 11.8% | HS 578T breast 36.6% | NCI/ADR-RES ovarian 71.6%
active: SR leukemia -39.4% | RPMI-8226 leukemia -23.3% | OVCAR-8 ovarian 2.74% | OVCAR-4 ovarian -23% | OVCAR-3 ovarian -20.5% | T-47D breast 3.12% | MDA-MB-435 melanoma -76.2% | SW-620 colon -11.1% | MCF7 breast -82.9% | HCT-116 colon -58.5% | HCC-2998 colon 3.91% | KM12 colon -45.6%

Source: PubChem BioAssay (NCI)
